# Assays:
# Test in all cases: PBM binding z-score (relative to random genomic background probes); higher = stronger binding; sequences stand for … in GC…GCGATTGACAGCGTAGAATGAAGG
# [1] = tested on: FXR:RXRa (NR concentration 270 nM, RXRa partner concentration 90 nM)
# How it was run: (§1)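 Ligand-free nuclear receptor dimers were applied to custom Agilent 4×180K protein-binding microarrays whose double-stranded probes carried direct-repeat seeds, single-nucleotide variants, half-site ablations and random human genomic background sequences in 34-nt variable regions. Incubation lasted 1 h. Binding z-scores were computed against the random background probes from regression-normalized fluorescence.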
# [2] = tested on: LXRa:RXRa (NR concentration 270 nM, RXRa partner concentration 90 nM)
# How it was run: as §1
# [3] = tested on: LXRa homodimer (NR concentration 270 nM)
# How it was run: as §1
# [4] = tested on: LXRb:RXRa (NR concentration 270 nM, RXRa partner concentration 90 nM)
# How it was run: as §1
# [5] = tested on: LXRb homodimer (NR concentration 270 nM)
# How it was run: as §1
# [6] = tested on: PPARa:RXRa (NR concentration 270 nM, RXRa partner concentration 90 nM)
# How it was run: as §1
# [7] = tested on: PPARg:RXRa 270nM:90nM, anti-RXR (NR concentration 270 nM, RXRa partner concentration 90 nM)
# How it was run: as §1
# [8] = tested on: PPARg:RXRa 30nM:10nM, anti-RXR (NR concentration 30 nM, RXRa partner concentration 10 nM)
# How it was run: as §1
# [9] = tested on: PPARg:RXRa 90nM:30nM, anti-RXR (NR concentration 90 nM, RXRa partner concentration 30 nM)
# How it was run: as §1
# [10] = tested on: PPARg:RXRa DBDmut IVT, anti-RXR (DBD mutation: RXRa K156A/R161A, NR concentration 270 nM, RXRa partner concentration 90 nM)
# How it was run: as §1
# [11] = tested on: PPARg:RXRa IVT, anti-PPARg (NR concentration 270 nM, RXRa partner concentration 90 nM)
# How it was run: as §1
# [12] = tested on: PPARg DBDmut:RXRa IVT, anti-PPARg (DBD mutation: PPARg1 K132A/R137A, NR concentration 270 nM, RXRa partner concentration 90 nM)
# How it was run: as §1
# [13] = tested on: PPARg DBDmut IVT, anti-PPARg (DBD mutation: PPARg1 K132A/R137A, NR concentration 270 nM)
# How it was run: as §1
# [14] = tested on: PPARg homodimer (NR concentration 180 nM)
# How it was run: as §1
# [15] = tested on: PXR:RXRa (NR concentration 270 nM, RXRa partner concentration 90 nM)
# How it was run: as §1
# [16] = tested on: PXR homodimer (NR concentration 270 nM)
# How it was run: as §1
# [17] = tested on: RARa:RXR (NR concentration 270 nM, RXRa partner concentration 90 nM)
# How it was run: as §1
# [18] = tested on: RARa homodimer (NR concentration 270 nM)
# How it was run: as §1
# [19] = tested on: RARb:RXRa (NR concentration 270 nM, RXRa partner concentration 90 nM)
# How it was run: as §1
# [20] = tested on: PPARg:RXRa (NR concentration 180 nM, RXRa partner concentration 90 nM)
# How it was run: as §1
Sequence,PBM binding z-score [1],PBM binding z-score [2],PBM binding z-score [3],PBM binding z-score [4],PBM binding z-score [5],PBM binding z-score [6],PBM binding z-score [7],PBM binding z-score [8],PBM binding z-score [9],PBM binding z-score [10],PBM binding z-score [11],PBM binding z-score [12],PBM binding z-score [13],PBM binding z-score [14],PBM binding z-score [15],PBM binding z-score [16],PBM binding z-score [17],PBM binding z-score [18],PBM binding z-score [19],PBM binding z-score [20]
GATACAGGGTCATCTAGAGGCCAGAGTATGGAAA,6.84,5.02,0.214,4.22,0.201,5.87,5.65,2.33,4.1,1.93,3.6,0.707,0.0112,3.91,4.97,0.378,6.28,0.58,4.48,–
CCTTACGGTTCACTGACAGGTTATAGCATTTGGA,1.66,2.43,1.04,1.89,0.471,2.33,1.08,0.683,0.771,0.62,0.00685,0.829,0.643,1.64,2.14,0.911,2.41,1.71,1.16,–
AGTCAAAGTTCAGGACGAGGTAAAGTAAAGCACG,4.27,3.89,1.34,1.9,0.465,3.54,4.89,1.9,4.21,0.127,1.81,0.318,0.49,2.36,2.86,1.28,2.84,1.52,4.33,–
CAAACTAGGTCAAGGGGTCAAAGTCCGCTTCCCG,7.14,6.22,3.83,6.08,1.17,6.9,8.96,8.47,9.27,8.13,8.72,0.711,1.52,6.55,6.31,1.78,7.88,1.67,5.46,–
AAAATGAGGTTAAGATCAGGGAAACAGAATACAT,2.83,2.62,0.171,2.1,0.347,4.04,2.67,1.16,2.41,3.27,3.78,1.96,0.972,1.85,1.26,0.646,2.48,0.889,2.04,–
ATACGTAGGTTATCGGGTCATTCAGTTTGCGCAT,3.01,3.2,1.41,2.88,1.18,3.58,3.39,0.883,2.46,3.06,3.95,1.74,0.954,2.79,3.74,8.01,3.84,0.759,2.59,–
ATCTCTAGGTAAATGTTCAGTGAATCCCGAGGAT,0.0255,-0.125,-0.0436,-0.389,0.584,0.133,1.01,0.602,0.967,2.02,1.64,1.6,0.892,0.258,-0.0966,0.236,0.0149,0.709,0.211,–
CTAACTAGGTCACAGAGGTCAAAGTCCGTGCGTA,7.38,6.55,7.37,6.19,2.21,6.62,8.54,7.16,9.04,8.94,9.17,7.21,5.22,4.09,6.74,12.1,7.31,3.9,5.32,–
TCATATAGGTAATAAAGGTGAAAGTCGGCATCTA,1.82,2.15,0.741,1.79,0.336,3.1,4.44,4.71,4.65,3.99,3.74,0.942,1.43,2.01,1.34,0.488,2.02,1.77,1.6,–
CCTTACGGGTCTAGGTTATAGCACGGGTGGTACG,-0.122,-0.0116,0.0619,-0.517,-0.281,0.0671,-0.00243,-0.428,-0.39,-0.763,0.098,-1.1,-0.738,-0.385,-0.387,-0.0571,0.0446,-0.0691,0.467,–
ACTAGTAGGCCAAGGGTCACTCAAGATTAGTCCG,2.69,2.91,0.417,2.98,0.0422,5.64,9.26,10.9,10.4,5.4,6.33,0.82,1.01,2.17,3.24,-0.0548,4.2,0.166,3.61,–
CCTACTGGGCCATTGAGAGGTCATTGATCATATG,1.94,3.79,6.21,3.34,0.0421,–,2.82,0.314,1.68,4.21,3.95,-0.492,0.0836,2.14,4.37,2.03,4.26,0.245,2.82,1.83
CGTCCAACGTCAAGGTCAGTGAAAGAGACTCGAA,1.22,1.12,-0.198,1.28,-0.439,2.04,0.216,-0.429,-0.211,-0.074,-0.0705,-0.79,-0.354,1.13,1.59,0.288,1.99,0.37,3.35,–
CATACAGGGTCATCTAGGCCAGAGTAGGGACGGC,6.67,4.77,0.311,3.7,0.71,5.58,5.22,2.16,4.02,1.89,3.92,1.57,0.152,1.63,3.65,0.88,4.05,0.656,4.3,–
CCAGACAGGTGAAAGGTCACTCAGTCTGGTACGC,5.43,5.49,2.57,4.91,0.389,6.31,8.84,7.76,8.99,2.78,5.19,0.814,0.242,3.92,5.74,1.88,–,1.75,4.91,–
